Source: the supplement of paper PMC10338343
± gives the standard deviation.

tested on: MILI (PIWIL2) piRISC loaded with L1MC piRNA (26 nt); test: pre-steady-state target cleavage rate (min^-1); guide: L1MC piRNA 5'p-UAACUAAAUACUAUGCAAGCUGUAGG; MIWI and MILI are mouse PIWI proteins and EfPiwi is from a freshwater sponge; tags in brackets are library labels; higher = faster piRNA-guided slicing of the target; settings: auxiliary factor: 500 nM mouse GTSF1
Summary of the method: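 With or without 500 nM GTSF1 partner protein, 1 nM active affinity-purified piRISC carrying one synthetic guide was mixed with 0.1 nM transcribed, DNA-blocked target RNA library in HEPES–potassium acetate buffer at 33 °C for 0–8 or 0–960 min. Uncleaved targets were sequenced and normalised to depth and to weakly complementary targets, three trials were pooled, and k3 was capped at 0.0001 min^-1. The pre-steady-state cleavage rate came from a burst-and-steady-state fit.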

Sequence	pre-steady-state target cleavage rate
UCCUGCUACAGCUUGCAUUCUAUUUUCAAA	0.0184 ± 0.0078
UCCUGGAUGUGCUUGCAUAGUAUUAAGAUA	0.00523 ± 0.0046
UCCUGGAUGUCCUUGCAUAGUUAAUAGUUA	0.00959 ± 0.0043
UCCUGGUACAGCUUGCAUAGUAAAUAGAAA	0.081 ± 0.025
UCCUGGAACAGCUUGCAUAGUAUUUACUAA	0.0459 ± 0.013
UCCUGGAUGUCGUUGCAUAGUAUCUAGUUA	0.11 ± 0.019
UCCUGGAUGUCGAUGCAUAGUAUUUCGUUA	0.0116 ± 0.0056
UCCUGGAUGUCGAACGUAACUAUAUAGUUA	< 0.0001
UCCUGGAACACGAUGCAUAGUAUUUAGAAA	0.072 ± 0.018

same assay, conditions: auxiliary factor: none (no GTSF1)

Sequence	pre-steady-state target cleavage rate
UCCUGGAUGUCGAACGUUAGUAAUUUGUUA	< 0.0001
UCCUGGAUGUCGAACGUAAGUAUUUUGUUA	< 0.0001
UCCUGGAUGUCGAACGUAUUUAUUUAGUUA	< 0.0001
UCCUGGAUGUCGAACGUAUGUAUUUUCAAA [g6:g11:cont:t1A]	< 0.0001
UCCUGGAUGUCGAAGCAUAGUAAUAAGUUA	< 0.0001
UCCUGGAUGUCGAACGAUAGUAUUUAGAUA	< 0.0001
UCCUGGAUGUCGAACGUAUGUACUUUAGUUA	< 0.0001
